# Data as given in PubChem BioAssay AID540327 (National Center for Advancing Translational Sciences (NCATS), 2011).
# Several values for one entry are separate records, joined by “and”; a condition that tells them apart may be missing. Equal entries are not always repeated. This is one part of the list. Records with an inconclusive call do not appear. Activity calls are given as the source filed them. The call rests on the fitted dose curve; in most records, active means well fitted inhibition curve with a large enough effect; inconclusive means small, poorly fitted or top-dose-only effect; inactive means flat fitted curve, though single readings scatter.
# Target: Ubiquitin carboxyl-terminal hydrolase 1 (Homo sapiens) (UniProt O94782)
# Experiment: Inhibitors of USP1/UAF1: Hit Validation in Primary Assay
# Conditions: Ub-Rhodamine cleavage, fluorescence kinetic read
# Excerpt: Deubiquitinating enzymes (DUBs) are a class of enzymes that can cleave isopeptide bond formed between the C-terminal carboxylate of ubiquitin and a lysine side-chain amino group on the target protein. Among them, ubiquitin specific proteases (USPs) constitute the largest DUB family. Human USPs are emerging as promising targets for pharmacological intervention because of their connection to a number of human diseases, including prostate, colon and breast cancer (1, 2), pediatric acute lymphoblastic leukemia (3), and familial cylindromatosis (4). The advantage of inhibiting USPs lies in the potential specificity of therapeutic intervention that can lead to better efficacy and reduce nonspecific side effects. […] This miniaturized assay has a fluorescent read-out and is used to screen the NIH Molecular Libraries Small Molecule Repository (MLSMR) in order to identify a small molecule that inhibits USP1. […]
# 3 microliters of reagents (buffer in columns 3 and 4 as negative control and 1nM USP1/UAF1 complex in columns 1, 2, and 5-48) are dispensed into Greiner black solid bottom 1536-well assay plates. […] The plates are immediately centrifuged at 1000 rpm for 15 seconds, and subsequently transferred to a ViewLux high-throughput CCD imager (PerkinElmer) wherein kinetic measurements of fluorescence are acquired using 480 nm excitation/540 nm emission filter set (6 reads every 60 seconds, see Table 1). […]
# Chain of Ubiquitin carboxyl-terminal hydrolase 1 (Homo sapiens) (O94782 whole entry, looked up): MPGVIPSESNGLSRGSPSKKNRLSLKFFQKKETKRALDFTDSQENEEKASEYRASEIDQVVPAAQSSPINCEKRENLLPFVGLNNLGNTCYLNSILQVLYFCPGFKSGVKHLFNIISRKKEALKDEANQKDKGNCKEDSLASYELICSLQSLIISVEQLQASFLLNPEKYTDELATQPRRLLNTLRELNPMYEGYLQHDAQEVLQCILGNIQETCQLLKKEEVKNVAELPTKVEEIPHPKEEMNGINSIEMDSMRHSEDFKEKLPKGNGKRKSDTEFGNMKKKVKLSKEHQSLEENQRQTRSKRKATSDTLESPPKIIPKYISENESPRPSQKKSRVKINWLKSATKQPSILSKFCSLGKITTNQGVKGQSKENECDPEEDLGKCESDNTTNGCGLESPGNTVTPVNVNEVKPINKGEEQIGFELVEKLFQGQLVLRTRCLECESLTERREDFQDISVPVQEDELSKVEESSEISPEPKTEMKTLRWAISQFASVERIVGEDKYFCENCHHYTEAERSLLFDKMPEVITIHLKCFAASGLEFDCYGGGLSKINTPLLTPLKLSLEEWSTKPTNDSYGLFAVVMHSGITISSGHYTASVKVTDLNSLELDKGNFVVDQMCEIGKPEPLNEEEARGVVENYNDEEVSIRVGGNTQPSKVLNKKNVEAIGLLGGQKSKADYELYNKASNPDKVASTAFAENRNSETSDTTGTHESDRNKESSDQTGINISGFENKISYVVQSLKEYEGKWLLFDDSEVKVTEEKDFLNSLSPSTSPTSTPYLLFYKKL
smiles,measurement,value
CC(C)c1ccc2c(c1)c(SC(C)(C)C)c(CC(C)(C)C(=O)O)n2Cc1ccc(Cl)cc1,Potency,66.3 µM (active) and 41.8 µM (active)
